Experimental data: PubChem BioAssay (NCI)
The panel holds about 83,000 compounds, 20% with a hit somewhere; the sample as a whole holds those more often.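 96-well plates, one dose, 48 hours. Percent growth reported; active if below 10.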 Values without a mark were called inactive. Calls of active or inactive are those of the source.

Columns and labels:
Assay in all cases: NCI-60 one-dose screen, 48 h (100 = growth as untreated, 0 = no growth, -100 = all killed)
NCI-H23 lung = settings: 10 µM unless noted
NCI-H226 lung = settings: 10 µM unless noted
NCI-H322M lung = settings: 10 µM unless noted
HOP-62 NSCLC = settings: 10 µM unless noted
NCI-H460 lung = settings: 10 µM unless noted
HOP-92 NSCLC = settings: 10 µM unless noted
NCI-H522 lung = settings: 10 µM unless noted
A549/ATCC NSCLC = settings: 10 µM unless noted
786-0 renal = settings: 10 µM unless noted
COLO 205 colon = settings: 10 µM unless noted
DU-145 prostate = settings: 10 µM unless noted
K-562 leukemia = settings: 10 µM unless noted
MALME-3M melanoma = settings: 10 µM unless noted
MDA-MB-231 breast = settings: 10 µM unless noted
RXF 393 renal = settings: 10 µM unless noted
SF-268 CNS = settings: 10 µM unless noted
SF-295 CNS = settings: 10 µM unless noted
SF-539 CNS = settings: 10 µM unless noted
UACC-257 melanoma = settings: 10 µM
M14 melanoma = settings: 10 µM unless noted

SMILES	growth (NCI-H23 lung) [%]	growth (NCI-H226 lung) [%]	growth (NCI-H322M lung) [%]	growth (HOP-62 NSCLC) [%]	growth (NCI-H460 lung)	growth (HOP-92 NSCLC)	growth (NCI-H522 lung)	growth (A549/ATCC NSCLC)	growth (786-0 renal)	growth (COLO 205 colon)	growth (DU-145 prostate)	growth (K-562 leukemia)	growth (MALME-3M melanoma)	growth (MDA-MB-231 breast)	growth (RXF 393 renal)	growth (SF-268 CNS) [%]	growth (SF-295 CNS)	growth (SF-539 CNS)	growth (UACC-257 melanoma) [%]	growth (M14 melanoma)
NC(=O)NC(=O)/C=C/C(=O)OCCCl	111	98.2	105	114	104%	71.6%	-42.5% (active)	105%	125%	97.7%	112%	94.4%	95.9%	115%	105%	110	89.1%	105%	77.4	113%
O=C(CN1CCN(c2cc3c(cc2F)c(=O)c(C(=O)O)cn3C2CC2)CC1)Nc1ccc(C(=O)/C=C/c2ccccc2)cc1	24	57.4	73.7	59.4	7.12% (active)	14.9%	10.6%	4.12% (active)	23.2%	108%	43.1%	14.2%	51%	55.1%	41.7%	37	15.2%	26.2%	61.1	31.8%
COc1cc2nc(Cl)nc(NCCO)c2cc1OC	108	98.2	105	114	95.7%	95.6%	100%	97.7%	111%	125%	112%	105%	94.4%	109%	107%	110	103%	96.1%	98.6	110%
COc1ccc(S(=O)(=O)Nc2cc(/C=C\c3cc(OC)c(OC)c(OC)c3)cc(OC)c2OC)cc1OC	31.4	66.6	55.2	52.3	11.4%	43.3%	37.4%	34%	18%	-47.4% (active)	13.9%	15.8%	84.1%	32.3%	-8.93% (active)	38.4	8.39% (active)	-18.6% (active)	72	2.52% (active)
COc1ccc(/C=C\c2cc(OC)c(OC)c(OC)c2)c(NS(=O)(=O)c2ccc(C(C)(C)C)cc2)c1O	23.5	44.9	64	81.9	8.21% (active)	10.8%	-7.56% (active)	27.4%	24.4%	1.63% (active)	-0.37% (active)	13.2%	108%	8.45% (active)	22.6%	24.5	16.9%	2.6% (active)	65.7	14.9%
COc1cc2nc(SCc3cc(OC)c(OC)c(OC)c3)n(Cc3ccccc3)c(=O)c2cc1OC	20.5	49.7	45.4	41.4	22.3%	62.7%	-33% (active)	36.9%	36.8%	7.38% (active)	49.8%	10.2%	21.9%	36%	4.55% (active)	37.9	19.7%	-6.22% (active)	63.3	14.9%
O=C(c1ccncc1)N1N=C(c2ccc(Cl)cc2)CC1c1c[nH]c2ccccc12 (stereo not given)	85.9	82.7	96.3	75.1	96.8%	94.7%	80.8%	95%	104%	97.9%	102%	88.3%	96.7%	71.3%	112%	94.2	97%	97%	95.9	95.3%
COc1cc(Cn2c(SCC(=O)Nc3ccc(Cl)cc3)nc3ccccc3c2=O)cc(OC)c1OC	73	39.1	64.4	54	17.7%	-20.8% (active)	40.9%	64.9%	-11% (active)	92.9%	66.5%	45.7%	9.48% (active)	49.3%	19.1%	46.5	62.2%	-14% (active)	73.8	74.9%
CC(C)(C)OC(=O)N[C@@H](Cc1ccccc1)C(=O)N(Cc1ccccc1)C1(C(=O)NCc2ccccc2)CCN(Cc2ccccc2)CC1	49.3	70	64.3	56.2	26.6%	-8.51% (active)	43.7%	24.8%	51.7%	16.3%	75.6%	11%	25.6%	22.9%	61.9%	58.5	39.2%	47.2%	24.2	40.2%
Cc1ccc(C2=NN(c3ccc(S(=O)(=O)NC(=O)NCc4ccccc4)cc3)C(c3ccc(N(C)C)cc3)C2)c(C)c1 (stereo not given)	49.4	77.7	56.3	74.9	31.3%	82.3%	49.7%	22.1%	68.5%	62.1%	82.7%	49.6%	87%	75.7%	53%	50.8	52.7%	37.6%	60.3	27.3%
COc1cc(OC)c(C(=O)/C=C/c2ccc(C#N)cc2)c(OC)c1	20.1	28.9	17.3	13.6	-3.34% (active)	12.8%	-5.25% (active)	7.11% (active)	10.6%	9.97% (active)	18.3%	9.68% (active)	44.2%	22.2%	15.9%	21	8.32% (active)	2.95% (active)	30.8	1.79% (active)
O=C(O)c1ccc(-n2c(=O)c3ccccc3c3ccccc3c2=O)cc1	102	99.8	108	102	115%	110%	94.9%	106%	109%	105%	113%	103%	109%	106%	108%	99.5	92.7%	97.1%	102	117%
COc1ccc(-c2nc3sccn3c2-c2ccnc(NCCCNS(=O)(=O)c3ccc4ccccc4c3)n2)cc1	64.3	62	93.1	134	75.9%	104%	62.4%	76.1%	67.6%	57.6%	62.1%	34.6%	80.8%	53.7%	76.9%	63.5	61%	71.7%	82.8	56.5%
CCOC(=O)C1=C(C)NC(=O)NC1c1ccc(OCC(=O)N/N=C/c2ccc(Cl)cc2)cc1 (stereo not given)	105	95.8	87.5	89.9	101%	90.1%	81.2%	77%	97.6%	105%	106%	94.9%	101%	98.7%	95.6%	95.1	99.5%	91.3%	68.7	94.6%
